Tests used:
Assay in all cases: log2 ratio of Biotin-Ahx-Ub-VS probe labelling (fragment/DMSO); higher = less target engagement (more negative = stronger competition), active = hit call of the paper (q ≤ 0.05, log2 ratio ≤ -1)
Details in all cases: compound concentration: 200 uM; treatment time: 3 h
ALG13 = target: T1, ALG13 (UniProt Q9NP73)
T1 sequence (whole entry): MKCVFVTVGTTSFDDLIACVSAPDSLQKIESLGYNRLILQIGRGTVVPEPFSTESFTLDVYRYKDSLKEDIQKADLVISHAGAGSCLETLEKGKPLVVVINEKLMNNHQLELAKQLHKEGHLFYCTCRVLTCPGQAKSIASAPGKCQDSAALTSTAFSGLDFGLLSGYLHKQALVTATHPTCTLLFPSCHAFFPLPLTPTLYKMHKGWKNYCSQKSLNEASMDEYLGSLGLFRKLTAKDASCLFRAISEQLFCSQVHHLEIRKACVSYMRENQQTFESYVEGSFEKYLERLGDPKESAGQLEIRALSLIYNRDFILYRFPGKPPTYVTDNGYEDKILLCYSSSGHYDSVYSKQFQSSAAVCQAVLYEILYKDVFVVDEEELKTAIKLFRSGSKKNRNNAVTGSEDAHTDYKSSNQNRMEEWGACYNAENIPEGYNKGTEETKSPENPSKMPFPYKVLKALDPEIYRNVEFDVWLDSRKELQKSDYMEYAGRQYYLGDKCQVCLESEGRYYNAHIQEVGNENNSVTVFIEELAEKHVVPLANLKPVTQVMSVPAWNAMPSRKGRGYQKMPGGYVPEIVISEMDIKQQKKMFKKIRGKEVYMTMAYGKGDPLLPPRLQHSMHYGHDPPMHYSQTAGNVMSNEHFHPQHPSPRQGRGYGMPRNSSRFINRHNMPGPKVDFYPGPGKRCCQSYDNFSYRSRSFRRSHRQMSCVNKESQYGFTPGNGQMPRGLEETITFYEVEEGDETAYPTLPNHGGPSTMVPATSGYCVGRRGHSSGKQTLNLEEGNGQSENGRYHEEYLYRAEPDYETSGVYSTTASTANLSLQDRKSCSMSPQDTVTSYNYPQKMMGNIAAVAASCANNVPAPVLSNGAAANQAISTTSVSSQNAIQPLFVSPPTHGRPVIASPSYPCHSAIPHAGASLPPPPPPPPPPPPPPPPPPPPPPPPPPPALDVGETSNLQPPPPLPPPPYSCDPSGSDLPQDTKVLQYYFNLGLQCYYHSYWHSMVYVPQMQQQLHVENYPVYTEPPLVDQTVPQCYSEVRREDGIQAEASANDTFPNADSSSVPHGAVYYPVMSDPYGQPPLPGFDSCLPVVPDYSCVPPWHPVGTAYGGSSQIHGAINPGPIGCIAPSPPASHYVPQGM
How it was run: (§1)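 Average log2 ratios of fragment over vehicle were obtained by unpaired t-test from global-median-normalised Spectronaut label-free quantities. Proteins with ≥2 unique peptides were included. HEK293T lysate (495 µg per sample) was treated in triplicate with fragment at 200 µM or vehicle for 3 h, then with Biotin-Ahx-Ub-VS at 0.5 µM final for 1 h, and labelled DUBs were NeutrAvidin-enriched and run by diaPASEF LC-MS/MS.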

ATXN3 = ATXN3 (UniProt P54252)
How it was run: as §1

BAP1 = target: T2, BAP1 (UniProt Q92560)
T2 sequence (whole entry): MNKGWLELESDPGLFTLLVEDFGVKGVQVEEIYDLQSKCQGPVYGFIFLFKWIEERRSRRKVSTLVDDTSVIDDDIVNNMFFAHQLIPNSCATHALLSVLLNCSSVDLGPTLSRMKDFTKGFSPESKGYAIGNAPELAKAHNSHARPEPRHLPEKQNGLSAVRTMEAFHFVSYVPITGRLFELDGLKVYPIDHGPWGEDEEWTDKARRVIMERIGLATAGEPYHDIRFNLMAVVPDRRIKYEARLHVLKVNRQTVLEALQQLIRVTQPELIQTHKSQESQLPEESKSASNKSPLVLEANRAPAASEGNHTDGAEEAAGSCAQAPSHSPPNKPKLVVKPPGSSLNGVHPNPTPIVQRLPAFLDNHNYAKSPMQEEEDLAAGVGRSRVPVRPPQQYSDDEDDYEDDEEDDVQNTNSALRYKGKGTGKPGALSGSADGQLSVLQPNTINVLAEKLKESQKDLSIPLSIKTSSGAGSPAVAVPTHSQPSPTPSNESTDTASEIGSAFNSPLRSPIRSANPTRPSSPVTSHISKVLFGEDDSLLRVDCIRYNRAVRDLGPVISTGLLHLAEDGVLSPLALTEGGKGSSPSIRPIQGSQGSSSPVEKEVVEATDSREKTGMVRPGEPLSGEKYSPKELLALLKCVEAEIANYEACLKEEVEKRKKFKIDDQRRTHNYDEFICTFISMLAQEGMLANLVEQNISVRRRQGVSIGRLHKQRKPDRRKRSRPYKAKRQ
How it was run: as §1

EIF3F = EIF3F (UniProt O00303)
How it was run: as §1

EIF3H = EIF3H (UniProt O15372)
How it was run: as §1

FAM105A = target: T3, FAM105A (UniProt Q9NUU6)
T3 sequence (whole entry): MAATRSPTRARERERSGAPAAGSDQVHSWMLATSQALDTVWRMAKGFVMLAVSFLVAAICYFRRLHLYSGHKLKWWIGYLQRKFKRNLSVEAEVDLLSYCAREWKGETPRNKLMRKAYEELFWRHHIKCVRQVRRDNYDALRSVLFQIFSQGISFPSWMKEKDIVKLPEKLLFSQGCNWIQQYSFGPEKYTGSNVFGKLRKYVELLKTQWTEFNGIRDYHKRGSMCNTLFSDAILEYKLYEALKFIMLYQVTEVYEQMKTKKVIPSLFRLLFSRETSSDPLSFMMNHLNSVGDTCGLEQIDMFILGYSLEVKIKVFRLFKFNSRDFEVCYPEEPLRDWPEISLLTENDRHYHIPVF
How it was run: as §1

OTUB1 = OTUB1 (UniProt Q96FW1)
How it was run: as §1

OTUD4 = target: T4, OTUD4 (UniProt Q01804)
T4 sequence (whole entry): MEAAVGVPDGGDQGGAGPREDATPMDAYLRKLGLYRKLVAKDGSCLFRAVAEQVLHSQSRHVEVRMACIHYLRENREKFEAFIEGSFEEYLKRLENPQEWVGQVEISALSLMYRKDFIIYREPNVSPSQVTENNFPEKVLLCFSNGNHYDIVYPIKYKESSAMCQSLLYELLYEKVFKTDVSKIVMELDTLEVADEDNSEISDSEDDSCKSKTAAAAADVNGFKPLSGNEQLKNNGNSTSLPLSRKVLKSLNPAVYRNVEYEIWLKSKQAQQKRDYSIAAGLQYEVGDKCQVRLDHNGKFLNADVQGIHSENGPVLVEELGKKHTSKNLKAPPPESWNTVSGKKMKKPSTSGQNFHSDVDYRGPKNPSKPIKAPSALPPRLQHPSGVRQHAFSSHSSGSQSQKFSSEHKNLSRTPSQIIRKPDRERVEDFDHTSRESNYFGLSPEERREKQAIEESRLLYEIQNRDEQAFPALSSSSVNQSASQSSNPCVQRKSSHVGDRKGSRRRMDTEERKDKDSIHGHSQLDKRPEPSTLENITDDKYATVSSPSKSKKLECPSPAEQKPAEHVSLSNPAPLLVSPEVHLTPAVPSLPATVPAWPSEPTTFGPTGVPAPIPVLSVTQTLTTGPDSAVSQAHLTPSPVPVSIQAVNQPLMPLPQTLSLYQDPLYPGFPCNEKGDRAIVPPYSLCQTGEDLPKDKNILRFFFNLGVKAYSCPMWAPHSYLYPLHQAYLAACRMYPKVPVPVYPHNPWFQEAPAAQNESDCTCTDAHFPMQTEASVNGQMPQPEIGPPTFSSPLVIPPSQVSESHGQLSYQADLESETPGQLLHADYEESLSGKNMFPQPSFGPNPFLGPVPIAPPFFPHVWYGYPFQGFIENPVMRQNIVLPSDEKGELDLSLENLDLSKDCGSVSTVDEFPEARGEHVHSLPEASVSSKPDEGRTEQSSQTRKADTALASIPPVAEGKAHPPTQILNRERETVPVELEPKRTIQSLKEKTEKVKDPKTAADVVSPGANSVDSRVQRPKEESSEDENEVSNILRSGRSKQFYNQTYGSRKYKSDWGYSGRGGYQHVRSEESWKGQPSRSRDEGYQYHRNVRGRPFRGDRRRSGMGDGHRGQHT
How it was run: as §1

OTUD5 = target: T5, OTUD5 (UniProt Q96G74)
T5 sequence (whole entry): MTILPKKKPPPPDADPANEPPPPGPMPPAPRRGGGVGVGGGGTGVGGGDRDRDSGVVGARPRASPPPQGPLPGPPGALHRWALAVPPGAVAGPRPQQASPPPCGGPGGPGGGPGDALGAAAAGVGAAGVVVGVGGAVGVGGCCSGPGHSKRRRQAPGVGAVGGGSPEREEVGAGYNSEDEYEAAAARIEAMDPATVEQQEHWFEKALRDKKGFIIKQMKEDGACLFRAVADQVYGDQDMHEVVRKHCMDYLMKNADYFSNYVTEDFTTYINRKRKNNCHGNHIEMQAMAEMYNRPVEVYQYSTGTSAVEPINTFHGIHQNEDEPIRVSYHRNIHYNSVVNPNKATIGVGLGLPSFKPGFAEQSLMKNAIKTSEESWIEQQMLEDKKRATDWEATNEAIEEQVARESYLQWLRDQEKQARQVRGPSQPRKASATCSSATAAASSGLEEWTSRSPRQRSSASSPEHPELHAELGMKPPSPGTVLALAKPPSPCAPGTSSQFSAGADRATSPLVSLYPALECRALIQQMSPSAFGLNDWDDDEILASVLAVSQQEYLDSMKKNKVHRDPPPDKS
How it was run: as §1

Measured: log2 ratio of Biotin-Ahx-Ub-VS probe labelling

Chain of EIF3H (O15372 whole entry): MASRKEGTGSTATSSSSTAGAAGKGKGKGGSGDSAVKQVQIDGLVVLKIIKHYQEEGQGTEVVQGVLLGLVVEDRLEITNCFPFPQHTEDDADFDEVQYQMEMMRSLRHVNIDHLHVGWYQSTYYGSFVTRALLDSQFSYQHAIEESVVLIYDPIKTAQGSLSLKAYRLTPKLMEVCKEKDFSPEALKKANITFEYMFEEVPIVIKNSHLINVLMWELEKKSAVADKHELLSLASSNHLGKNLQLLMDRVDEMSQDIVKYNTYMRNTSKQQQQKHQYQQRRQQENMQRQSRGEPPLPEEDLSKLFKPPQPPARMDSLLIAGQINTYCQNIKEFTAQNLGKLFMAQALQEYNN
Chain of EIF3F (O00303 whole entry): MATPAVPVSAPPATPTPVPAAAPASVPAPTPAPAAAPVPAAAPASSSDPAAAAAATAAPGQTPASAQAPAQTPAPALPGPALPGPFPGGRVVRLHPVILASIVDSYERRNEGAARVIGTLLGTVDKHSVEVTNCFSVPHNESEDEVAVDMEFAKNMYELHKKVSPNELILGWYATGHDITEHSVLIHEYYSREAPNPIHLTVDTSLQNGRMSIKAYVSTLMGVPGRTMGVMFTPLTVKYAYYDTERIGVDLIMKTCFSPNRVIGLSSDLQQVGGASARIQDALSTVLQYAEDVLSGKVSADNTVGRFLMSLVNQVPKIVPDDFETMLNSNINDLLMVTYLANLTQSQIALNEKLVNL
Chain of OTUB1 (Q96FW1 whole entry): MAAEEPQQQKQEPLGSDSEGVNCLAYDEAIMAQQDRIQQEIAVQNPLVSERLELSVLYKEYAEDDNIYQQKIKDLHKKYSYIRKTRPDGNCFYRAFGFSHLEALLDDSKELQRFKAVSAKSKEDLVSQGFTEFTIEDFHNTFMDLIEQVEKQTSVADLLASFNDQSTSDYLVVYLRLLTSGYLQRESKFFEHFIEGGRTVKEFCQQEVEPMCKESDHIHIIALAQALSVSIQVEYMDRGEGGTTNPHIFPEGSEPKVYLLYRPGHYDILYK
Chain of ATXN3 (P54252 whole entry): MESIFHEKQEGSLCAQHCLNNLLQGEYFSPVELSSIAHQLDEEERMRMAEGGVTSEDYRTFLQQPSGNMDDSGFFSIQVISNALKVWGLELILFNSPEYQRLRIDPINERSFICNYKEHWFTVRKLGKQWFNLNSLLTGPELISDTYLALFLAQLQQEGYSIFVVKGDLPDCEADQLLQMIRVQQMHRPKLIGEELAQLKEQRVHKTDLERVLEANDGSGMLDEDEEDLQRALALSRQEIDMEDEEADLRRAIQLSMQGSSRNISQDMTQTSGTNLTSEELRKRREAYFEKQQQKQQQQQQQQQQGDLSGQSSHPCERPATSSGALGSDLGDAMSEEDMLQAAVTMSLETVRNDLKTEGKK

CN(Cc1nc2ccccc2[nH]1)C(=O)CCl.Cl
inactive: ALG13 0.0974 | ATXN3 -0.483 | BAP1 -0.482 | EIF3F -0.447 | EIF3H 0.225 | FAM105A -0.213 | OTUB1 -0.189 | OTUD4 0.0195 | OTUD5 -0.483
